Screen size: about 300,000 compounds; about 37,000 (12%) were called active. For the sample, actives were picked, then their nearest neighbours and some compounds at random. Values without a mark were called inactive. No stated cut-off is given here; in the data, active means max response mostly above about 13% (no sharp cut-off); inactive means mostly below about 14%.
assay: Cycloheximide Counterscreen for Small Molecule Inhibitors of Shiga Toxin; conditions: cell reporter, cycloheximide protein synthesis inhibition counterscreen; active compounds read high; further: read at 38.3 µM for the half of the compounds with a filed dose; 0% is about no effect

Structure (SMILES) | max response
CCN(CC)CCN1C(=O)C(=O)/C(=C(/O)c2ccc(OC)c(OC)c2)C1c1ccccn1 (configuration not stated) | 17.9% (active)
O=C(c1cncc(Br)c1)N1CCN(c2ccc([N+](=O)[O-])cc2)CC1 | -2.1%
c1ccc2c(c1)CCc1snnc1-2 | -1.75%
CN1CCN(S(=O)(=O)c2cccc(C(=O)O)c2)CC1 | -8.28%
CC(c1ccccn1)N(C)C(=O)c1ccc2nc(Cc3cccc(Cl)c3)oc2c1 (configuration not stated) | 52.7% (active)
Cc1onc(C(=O)Nc2ccc3c(c2)OCO3)c1[N+](=O)[O-] | 30.6% (active)
O=C(Nc1ccc(F)cc1)C1CCCN(S(=O)(=O)c2ccc(-n3cnnn3)cc2)C1 (configuration not stated) | -0.989%
CCC(Cc1ccccc1)NS(=O)(=O)c1ccc2c(c1)NC(=O)CS2 (configuration not stated) | 0.995%
CCOC(=O)c1cn(Cc2cccc(C)c2)nn1 | -0.759%
COc1ccc(C(=O)Nc2ccc(NC(=O)C(C)C)nc2)cc1 | 2.34%
Cc1[nH]c2ccccc2c1C(=O)CSCC(=O)O | -0.861%
Clc1ccc(Nc2nc(-c3cccs3)cs2)nc1 | 37.5% (active)
CC12CCC(C(=O)N(c3cccc(Cl)c3)C1=O)C2(C)C (configuration not stated) | -2.01%
COc1ccc(NC(=O)NCc2ccc3c(c2)OCO3)c(OC)c1 | -2.52%
Cc1cc(-c2csc(N)n2)c(C)n1-c1ccccc1 | 28.2%
C/C(=N\NC(=O)c1ccc(NS(=O)(=O)c2cccs2)cc1)c1ccc2ccccc2c1 | 7.4%
Cc1ccc2c(c1)N(CC(=O)N1CCC(O)CC1)C(=O)CO2 | -1.82%
CC(=O)N1CCN(C(=O)C2(NC(=O)Nc3ccc(C)cc3)CCCCC2)CC1 | 6.9%
Cc1cccc(NC(=O)N(Cc2cc3cc(C)cc(C)c3[nH]c2=O)CC2COCCO2)c1 (configuration not stated) | -3.44%
Cc1ccccc1NC(=O)CN1C(=O)N/C(=C\c2cccn2-c2cccc(C(=O)O)c2)C1=O | -9.3%
COCc1nnc(NC(=O)CS(=O)(=O)Cc2ccccc2)s1 | 5.49%
COCCOC(=O)c1c(C)oc2cc(Br)c(OCC(N)=O)cc12 | -1.75%
N#Cc1c(-c2ccccc2)cc(-c2ccccc2)nc1SCC(=O)O | -2.46%
N#C/C(=C1/CCCN1)c1ccccn1 | -2.58%
COc1cc2c(cc1OC)C(c1cccc([N+](=O)[O-])c1)=NCC2 | -3.32%

Structure (SMILES) | max response
O=C(NCc1ccncc1)C(=O)NCC1OCCN1S(=O)(=O)c1ccc(Br)cc1 (configuration not stated) | -5.83%
Clc1ccc(COn2c(-c3ccc(Cl)cc3Cl)nc3ncccc32)cc1 | -3.82%
CCOc1ccc(/C=N/NC(=O)C(C)Sc2ccccn2)cc1OCC (configuration not stated) | -2.71%
Cc1onc(NC(=O)c2ccc([N+](=O)[O-])o2)c1Br | 60.9% (active)
NS(=O)(=O)c1cccc(NC(=O)CC23CC4CC(CC(Br)(C4)C2)C3)c1 | -0.826%
O=C(NCCCN1CCOCC1)c1ccc2c(c1)N(Cc1cccc(F)c1)C(=O)c1ccccc1S2 | -7.81%
Cc1nc2sccn2c(=O)c1S(=O)(=O)NCCc1ccccc1 | -3.53%
CC(=O)N1c2ccc(S(=O)(=O)N3CCCC(C(=O)Nc4ccc(C)cc4C)C3)cc2CC1C (configuration not stated) | -0.234%
Oc1ccc(CNc2ccccc2O)cc1 | 35.8% (active)
CN(Cc1ccccc1)c1nc2c(c(=O)[nH]c(=O)n2C)n1CCSc1nc2ccccc2[nH]1 | 0.491%
COc1ccc(CN(C)C(C)C(=O)NC2CCCc3ccccc32)cc1 (configuration not stated) | 4.63%
COCCn1c(SCC(=O)Nc2nc(C)cs2)nnc1C(C)C | -4.2%
Cc1ccccc1Nc1scc(-c2ccc(Br)cc2)[n+]1-c1ccccc1C | 12.1%
O=C(NC1C2CC3CC(C2)CC1C3)c1ccc(N2CCNCC2)c([N+](=O)[O-])c1 (configuration not stated) | -2.96%
COc1ccc(/C(N)=N/OC(=O)Cc2ccccc2)cc1 | 46.9% (active)
CCCCCOc1ccc(CSC2=NCCN2)cc1[N+](=O)[O-] | 16.2% (active)
CCCCCc1ccc(-c2cn(Cc3ccc4ccccc4c3)nn2)cc1 | -2.64%
CCOC(=O)N1CCN(C(=O)COCc2cc(-c3ccc4c(c3)OCO4)on2)CC1 | 9.44%
CCOC(=O)C1=C(c2ccccc2)NC(=S)NC1c1ccc(Cl)cc1 (configuration not stated) | 1.29%
Cc1cccc(NC(=O)c2cccc(C(F)(F)F)c2)c1 | 29.9% (active)
O=C(Nc1sc2c(c1C(=O)O)CCC2)c1ccccc1F | -2.19%
CS(=O)(=O)N(C(=O)NC(=O)NC1CCS(=O)(=O)C1)C1CCCCC1 (configuration not stated) | -1.14%
C=CCn1c(-c2ccccc2OCC)n[nH]c1=S | 5.03%
Nc1nnnn1/N=C/c1cccs1 | -4.55%
CCOC(=O)C1=C(N)N(c2ccc(C)cc2)C2=C(C(=O)CCC2)C1c1cccs1 (configuration not stated) | 5.25%

Structure (SMILES) | max response
Cc1cc2ccccn2c1C(=O)c1cccc(S(=O)(=O)N2CCOCC2)c1 | -0.598%
O=C(N/N=C/c1ccc([N+](=O)[O-])o1)c1cn(-c2ccccc2)nc1-c1ccc(F)cc1 | 10.8%
CCN(CC)c1ccc(/C=N/NC(=O)CNC(=O)c2cccnc2)cc1 | -5.38%
c1ccc(CSc2nnc(-c3ccco3)n2Cc2ccccc2)cc1 | 27.8% (active)
COc1cccc(CNC(=O)C2CC(=O)N(C3CCCCCCC3)C2)c1 (configuration not stated) | 24.6%
O=C1NC(=Nc2ccc(Cl)cc2)SC1Cc1cccc(Cl)c1Cl (configuration not stated) | -3.08%
O=C(NCCCN1CCCCC1)C1CCCN(c2ncnc3c2nc2n3CCCCC2)C1 (configuration not stated) | -1.32%
CC(C)(C)c1ccc(/C=C/C(=O)NC2CCS(=O)(=O)C2)cc1 (configuration not stated) | 5.09%
CCn1c(Cc2ccc(OC)cc2)nnc1SCC(=O)Nc1ccc(N2CCOCC2)cc1 | -3.63%
COC(=O)c1ccccc1N=Nc1c(C)[nH][nH]c1=O | -1.54%
CC(C)[C@H](NC(=O)N1CCn2c1nc1ccccc12)C(=O)NCc1ccc2c(c1)OCO2 | 7.58%
C[C@@H](O)[C@@H]1NC(=O)[C@H](CCCCN)NC(=O)[C@H](Cc2c[nH]c3ccccc23)NC(=O)[C@H](Cc2ccccc2)NC(=O)[C@H](Cc2ccccc2)NC(=O)[C@H](CC(N)=O)NC(=O)[C@H](CCCCN)NC(=O)[C@@H](NC(=O)[C@@H]2CCCN2)CSSC[C@@H](C(=O)N[C@@H](CCCCN)C(=O)O)NC(=O)[C@H](CO)NC(=O)[C@H](CO)NC(=O)[C@H](Cc2ccccc2)NC1=O | -1.5%
COCCc1nn2c(=O)cc(COC(=O)c3cc(OC)c(OC)c(OC)c3)nc2s1 | 3.56%
CC(C)CCNC(=O)c1ccc2c(Cl)c3c(nc2c1)CCC3 | 48.4% (active)
Cc1cnc(CN(C)C(=O)C2CCC(=O)N(CCc3cccc(F)c3)C2)[nH]1 (configuration not stated) | -1.18%
COc1ccc(NS(=O)(=O)c2cc(NC(=O)/C=C/c3cc(OC)c(OC)c(OC)c3)ccc2N2CCCCC2)cc1 | -2.53%
COC(=O)c1ccc(CN2C(=O)NC(c3ccccc3)(c3ccccc3)C2=O)o1 | -8.22%
COc1ccccc1-c1nnc(NC(=O)c2ccc3ncsc3c2)o1 | 66.2% (active)
Clc1ccc(-c2nc3ccccn3c2CN2CCSCC2)cc1 | 12.2%
Cc1ccc(Nc2ccccc2N)cc1 | 33.2% (active)
CC(C)C(=O)Nc1ccc2c(c1)oc1ccccc12 | 67% (active)
COc1cccc(N(CC(=O)NC2CCCC2)C(=O)CCCC(=O)Nc2ccccn2)c1 | -1.64%
CN(c1ccc(OCC(=O)O)cc1)S(=O)(=O)c1ccc2ccccc2c1 | -2.07%
O=C(NNC(=O)C(O)c1ccccc1)NC1CCCCC1 (configuration not stated) | -2.85%
COc1cccc(OC)c1C(=O)N1CCN(Cc2cccnc2)CC1 | -3.44%

Structure (SMILES) | max response
COc1ccc(Cn2c(O)c(/C=C3/C=CC=N3)c(=O)[nH]c2=O)cc1 | 1.33%
COc1ccc(-n2cnnc2SCC(=O)Nc2cccc(S(N)(=O)=O)c2)cc1 | -5.17%
Cc1cc(O)ccc1-c1cnc2ccccc2n1 | 34.4% (active)
O=C(NCc1ccccc1Cl)C1CCCN1S(=O)(=O)c1ccc(F)cc1 (configuration not stated) | -3.67%
CCn1nc(C)c(CNC(=O)C2CCC(=O)N(Cc3cccc(F)c3)C2)c1C (configuration not stated) | -0.425%
O=C(CN1CCOCC1)Nc1ccc(NC(=O)CN2CCOCC2)c(Cl)c1 | -4.13%
CCOC(=O)N1CCN(CCC(=O)Nc2ccccc2)CC1 | -2.64%
COc1cccc(CN(C)CC(O)COC(c2ccccc2)c2ccccc2C)c1 (configuration not stated) | -4.62%
Fc1ccc(/C=N/n2c(COc3ccccc3)n[nH]c2=S)cc1 | -4.69%
Cc1nc(SCC(=O)c2ccccc2)c([N+](=O)[O-])[nH]1 | -1.4%
CCOC(=O)c1cnc(-c2ccccc2)nc1Oc1ccc(C)cc1 | -0.445%
COc1ccc([N+](=O)[O-])cc1NC(=O)c1ccc(N(Cc2ccccc2C)S(C)(=O)=O)cc1 | -0.93%
Cc1ccccc1Nc1nc(N)nc(CN2CCN(c3ccccn3)CC2)n1 | 0.552%
CCOc1ccc2nc(NC(=O)c3cc([N+](=O)[O-])ccc3N3CCOCC3)sc2c1 | 11.9%
O=S(=O)(c1cccc(S(=O)(=O)N2CCC(n3nnc4ccccc43)CC2)c1)N1CCCCC1 | -11.1%
CCOC(=O)c1cc(=O)c2ccc(OCc3ccccc3)cc2o1 | -0.548%
O=C(Cc1cccs1)NCc1cccc(C(F)(F)F)c1 | 36.1% (active)
Cc1cc(OC(C)C(=O)NC2CC(C)(C)NC(C)(C)C2)c2c(C)cc(=O)oc2c1 (configuration not stated) | 2.41%
CCN(CC)S(=O)(=O)c1ccc(N2CCOCC2)c(NC(=O)C2COc3ccccc3O2)c1 (configuration not stated) | 4.39%
Cn1c(CO)cnc1SCc1ccccc1 | 21.1% (active)
CCCC(=O)N1c2ccc(-c3csc(N)n3)cc2CC1C (configuration not stated) | 82.4% (active)
CCCC[C@]12Cc3cc(OC)c(OC)cc3C(O1)C1=C(CC3(CCCCC3)OC1=O)O2 | -1.97%
